The nature of assay [1]: Quantitative high throughput screen for delayed death inhibitors of the malarial parasite plastid, 48 hour incubation (AID 488752). Also: nearly all actives have a fitted effect of over 65% in size. Also: potency is read from the fitted curve at half-maximal effect. The gist of the method:
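One-generation (48 h) growth assay: a decrease in luciferase signal from an integrated reporter in P. falciparum-infected red cells (0.1% parasitemia, 2% hematocrit) after compound exposure at 37 C indicates parasite inhibition.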

Assay [2] has as its target Thioredoxin reductase 1, cytoplasmic (Rattus norvegicus) (UniProt O89049). Nature of the assay: qHTS Assay for Substrates of Mammalian Selenoprotein Thioredoxin Reductase 1 (TrxR1) (AID 488772).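 Also: series mostly up to about 57 µM; a drop in NADPH fluorescence below the no-compound background marks a TrxR1 substrate.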 In outline: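 In this dual-purpose format, potential substrates are identified from the first fluorescence read after selenite addition, not from the 8-minute delta. Rat enzyme is preincubated with NADPH and then with compound at ~22 deg C.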

The target is the same in assay [3]. The assay can be described thus: qHTS Assay for Inhibitors of Mammalian Selenoprotein Thioredoxin Reductase 1 (TrxR1) (AID 488773). Also: nearly all actives have a fitted effect of over 40% in size. Also: potency is read from the fitted curve at half-maximal effect. Particulars: Potency: inhibition. The gist of the method: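 Inhibition is scored from the loss of NADPH fluorescence between first and last reads of an 8-min kinetic run. Selenite (400 uM) was the substrate, added after 15 min compound preincubation at room temperature.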
For orientation: qHTS replaces the single test concentration by a dilution series.

The target in assay [4] is Flap endonuclease 1 (Homo sapiens) (UniProt P39748). The assay can be described thus: qHTS Validation Assay for the Inhibitors of Human Flap endonuclease 1 (FEN1) (AID 488816). Also: potency is read from the fitted curve at half-maximal effect. The gist of the method:
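Steps: add FEN1 (10 nM reagent) or buffer only; pin compounds; hold 15 min at room temperature; start with substrate, 50 nM final; read at 0 and 15 min; correct, normalize and fit a four-parameter Hill curve.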

The target of assay [5] is M-phase phosphoprotein 8 (Homo sapiens) (UniProt Q99549). The assay can be described thus: qHTS Validation Assay for Inhibitors for MPP8 Chromodomain Interactions with Methylated Histone Tails (AID 488949). Also: nearly all actives have a fitted effect of over 55% in size. Also: potency is read from the fitted curve at half-maximal effect. In outline:
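AlphaScreen proximity signal from streptavidin donor and Ni-chelate acceptor beads (10 ug/mL each) reported binding of MPP8 to trimethyl-K9 H3(1-18) peptide, both at 50 nM. The complex formed 30 min before a 30 min compound exposure at room temperature, in PBS pH 7.4.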

The target of assay [6] is Methanococcus maripaludis chaperonin (MmCpn) (UniProt Q6LX38). The assay can be described thus: High-Throughput Screening for Modulators of Cytosolic Chaperonin Activity: MmCpn Primary Screen (AID 488978).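 Also: 50 nM MmCpn enzyme hydrolysing 30 µM ATP at 37 °C.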 In outline: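 ATPase activity of 50 nM MmCpn was assayed with 30 uM ATP, 10 minutes at 37C, after a 5 min compound preincubation at room temperature. ADP production was read as HTRF emission at 590 and 665 nm.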

Assay [7] concerns the target Transient receptor potential cation channel subfamily V member 1 (Homo sapiens) (UniProt Q8NER1). The assay can be described thus: HTS Assay for Compounds that Act as Enhancers of the Vanilloid Receptor 1 (AID 488979). In outline: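 TRPV1-expressing cells loaded with Fluo-8 calcium dye; compounds added and calcium influx read kinetically for 3 min (agonist phase), then capsaicin at EC20 added and read 2 min more for enhancement. Fluorescence ex 480/em 520 nm.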

Assay [8] in a line: Quantitative high throughput screen for delayed death inhibitors of the malarial parasite plastid, 96 hour incubation (AID 488745). Also: nearly all actives have a fitted effect of over 70% in size. Also: potency is read from the fitted curve at half-maximal effect. The gist of the method:
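Decreased firefly luciferase luminescence indicates inhibited growth of reporter-integrated P. falciparum after two generations (96 h, 37 C, 5% CO2). Infected erythrocytes at 0.1% parasitemia, 2% hematocrit, in Albumax-supplemented RPMI 1640.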

Assay [9] concerns the target Chromobox protein homolog 1 (Homo sapiens) (UniProt P83916). The assay can be described thus: qHTS Validation Assay for Inhibitors of HP1-beta Chromodomain Interactions with Methylated Histone Tails (AID 488953). Also: nearly all actives have a fitted effect of over 50% in size. Also: potency is read from the fitted curve at half-maximal effect. In outline:
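AlphaScreen proximity signal from streptavidin donor and nickel chelate acceptor beads (final 10 ug/mL) after 30 min dark incubation. Compounds had 30 min at room temperature with preformed complex of 50 nM HP1-beta and 50 nM b-H3(1-18)K9me3 in PBS pH 7.4 with 0.01% Tween-20.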

For assay [10], the target named is Thyrotropin receptor (Homo sapiens) (UniProt P16473). The assay can be described thus: qHTS Assay for Antagonists of the Thyroid Stimulating Hormone Receptor (AID 488980). Also: series mostly up to about 58 µM. The gist of the method: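 Inhibition of cAMP raised by EC80 TSH (4 nM final) was read by HTRF, with lysate cAMP competing against cAMP-d2 for cryptate antibody after 30 min at room temperature. The cells were transfected HEK293 held in phosphodiesterase inhibitor RO 20-1724 at 70 uM.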

SMILES strings stand for the structures. Records with an inconclusive call do not appear. The source made the active and inactive calls. Calls follow the shape of the dose curve; as a rule, active = well fitted curve in the direction sought with a large enough effect; inconclusive = small, poorly fitted or top-dose-only effect, or another doubt; inactive = no such curve, though single readings can be large; an effect the other way counts as inactive or inconclusive.

Thioredoxin reductase 1, cytoplasmic (Rattus norvegicus), sequence (O89049 whole entry, looked up): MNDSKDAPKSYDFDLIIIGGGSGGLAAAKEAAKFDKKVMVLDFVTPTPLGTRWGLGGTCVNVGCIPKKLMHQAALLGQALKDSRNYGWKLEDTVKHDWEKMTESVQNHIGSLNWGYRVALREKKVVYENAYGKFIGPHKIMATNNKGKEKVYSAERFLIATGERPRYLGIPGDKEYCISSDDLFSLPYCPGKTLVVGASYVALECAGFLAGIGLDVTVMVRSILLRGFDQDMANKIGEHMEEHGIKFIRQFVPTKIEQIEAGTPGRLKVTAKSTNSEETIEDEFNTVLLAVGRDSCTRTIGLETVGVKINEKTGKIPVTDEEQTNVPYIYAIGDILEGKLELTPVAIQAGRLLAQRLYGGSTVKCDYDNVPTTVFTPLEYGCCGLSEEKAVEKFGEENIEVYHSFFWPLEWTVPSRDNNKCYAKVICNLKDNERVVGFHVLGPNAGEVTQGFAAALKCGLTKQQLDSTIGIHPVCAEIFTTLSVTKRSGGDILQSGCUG
M-phase phosphoprotein 8 (Homo sapiens), sequence (Q99549 whole entry, looked up): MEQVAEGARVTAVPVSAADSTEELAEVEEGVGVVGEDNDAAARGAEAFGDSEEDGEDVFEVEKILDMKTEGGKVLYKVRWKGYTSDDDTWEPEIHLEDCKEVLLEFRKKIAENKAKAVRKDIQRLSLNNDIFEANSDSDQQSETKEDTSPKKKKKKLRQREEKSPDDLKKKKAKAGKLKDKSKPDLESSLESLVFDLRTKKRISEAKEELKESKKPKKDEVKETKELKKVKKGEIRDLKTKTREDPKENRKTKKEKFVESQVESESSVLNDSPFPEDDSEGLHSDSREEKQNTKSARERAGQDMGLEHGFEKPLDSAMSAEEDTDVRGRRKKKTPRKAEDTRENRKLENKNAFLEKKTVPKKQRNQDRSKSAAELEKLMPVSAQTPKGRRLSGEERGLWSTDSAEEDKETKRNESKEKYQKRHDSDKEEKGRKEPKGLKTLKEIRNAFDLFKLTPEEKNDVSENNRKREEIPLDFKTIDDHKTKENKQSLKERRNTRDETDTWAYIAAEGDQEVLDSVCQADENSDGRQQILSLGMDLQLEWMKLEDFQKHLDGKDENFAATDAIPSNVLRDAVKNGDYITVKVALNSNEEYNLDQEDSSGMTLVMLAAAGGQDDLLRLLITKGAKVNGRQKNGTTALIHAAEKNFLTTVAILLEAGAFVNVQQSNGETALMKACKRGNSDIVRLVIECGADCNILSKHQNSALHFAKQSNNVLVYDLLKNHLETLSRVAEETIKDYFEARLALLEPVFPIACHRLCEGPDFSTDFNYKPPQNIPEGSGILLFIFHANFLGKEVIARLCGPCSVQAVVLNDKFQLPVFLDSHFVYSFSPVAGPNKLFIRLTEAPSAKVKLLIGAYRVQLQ
Transient receptor potential cation channel subfamily V member 1 (Homo sapiens), sequence (Q8NER1 whole entry, looked up): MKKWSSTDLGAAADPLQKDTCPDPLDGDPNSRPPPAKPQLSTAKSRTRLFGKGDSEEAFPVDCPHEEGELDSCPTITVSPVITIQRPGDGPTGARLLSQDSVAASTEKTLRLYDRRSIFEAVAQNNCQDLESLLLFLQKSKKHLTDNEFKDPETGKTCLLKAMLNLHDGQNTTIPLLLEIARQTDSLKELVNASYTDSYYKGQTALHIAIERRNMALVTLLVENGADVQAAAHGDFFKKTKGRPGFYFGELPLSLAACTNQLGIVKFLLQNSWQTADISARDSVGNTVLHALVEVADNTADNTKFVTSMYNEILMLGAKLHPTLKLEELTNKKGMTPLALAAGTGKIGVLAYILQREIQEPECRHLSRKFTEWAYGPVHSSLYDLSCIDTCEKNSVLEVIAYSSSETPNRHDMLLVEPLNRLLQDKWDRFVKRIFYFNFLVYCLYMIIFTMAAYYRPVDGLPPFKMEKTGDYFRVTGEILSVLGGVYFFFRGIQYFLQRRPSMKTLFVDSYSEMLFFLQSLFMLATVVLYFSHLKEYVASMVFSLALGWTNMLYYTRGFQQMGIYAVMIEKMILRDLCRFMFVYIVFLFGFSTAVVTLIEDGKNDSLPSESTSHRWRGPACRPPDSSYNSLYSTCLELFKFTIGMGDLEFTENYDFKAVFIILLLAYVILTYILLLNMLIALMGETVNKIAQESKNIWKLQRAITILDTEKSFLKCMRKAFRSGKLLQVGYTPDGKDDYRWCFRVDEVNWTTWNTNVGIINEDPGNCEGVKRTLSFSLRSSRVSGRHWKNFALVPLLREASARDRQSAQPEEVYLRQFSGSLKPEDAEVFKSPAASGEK
Flap endonuclease 1 (Homo sapiens), sequence (P39748 whole entry, looked up): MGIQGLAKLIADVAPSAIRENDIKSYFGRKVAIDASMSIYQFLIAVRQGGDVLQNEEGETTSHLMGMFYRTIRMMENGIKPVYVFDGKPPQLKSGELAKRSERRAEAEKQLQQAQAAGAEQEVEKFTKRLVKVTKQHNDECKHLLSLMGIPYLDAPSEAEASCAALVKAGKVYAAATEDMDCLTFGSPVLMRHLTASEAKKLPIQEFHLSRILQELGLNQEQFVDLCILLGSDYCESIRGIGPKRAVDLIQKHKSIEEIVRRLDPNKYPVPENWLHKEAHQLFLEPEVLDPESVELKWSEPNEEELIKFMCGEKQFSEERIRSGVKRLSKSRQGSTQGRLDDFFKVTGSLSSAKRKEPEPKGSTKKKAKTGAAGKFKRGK
Methanococcus maripaludis chaperonin (MmCpn), sequence (Q6LX38 1-543): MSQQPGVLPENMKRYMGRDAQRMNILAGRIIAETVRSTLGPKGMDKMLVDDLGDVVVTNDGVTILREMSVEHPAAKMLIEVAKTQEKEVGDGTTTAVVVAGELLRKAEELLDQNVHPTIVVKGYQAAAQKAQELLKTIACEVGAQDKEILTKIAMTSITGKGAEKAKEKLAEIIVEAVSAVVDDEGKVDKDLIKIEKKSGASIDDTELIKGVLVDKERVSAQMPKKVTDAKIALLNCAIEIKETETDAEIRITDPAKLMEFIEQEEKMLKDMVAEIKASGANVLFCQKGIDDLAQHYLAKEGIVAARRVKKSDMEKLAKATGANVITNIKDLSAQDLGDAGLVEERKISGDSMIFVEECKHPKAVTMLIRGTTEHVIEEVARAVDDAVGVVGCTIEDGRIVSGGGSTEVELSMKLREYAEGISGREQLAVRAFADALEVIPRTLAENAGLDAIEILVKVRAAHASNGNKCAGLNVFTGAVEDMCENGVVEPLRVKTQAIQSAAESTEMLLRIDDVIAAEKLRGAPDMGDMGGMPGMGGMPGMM
Chromobox protein homolog 1 (Homo sapiens), sequence (P83916 whole entry, looked up): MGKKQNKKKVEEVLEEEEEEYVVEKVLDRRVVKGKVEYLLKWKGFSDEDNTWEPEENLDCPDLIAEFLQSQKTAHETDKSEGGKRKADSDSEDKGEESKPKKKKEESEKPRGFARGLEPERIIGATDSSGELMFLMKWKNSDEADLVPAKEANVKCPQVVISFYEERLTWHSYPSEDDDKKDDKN
Thyrotropin receptor (Homo sapiens), sequence (P16473 whole entry, looked up): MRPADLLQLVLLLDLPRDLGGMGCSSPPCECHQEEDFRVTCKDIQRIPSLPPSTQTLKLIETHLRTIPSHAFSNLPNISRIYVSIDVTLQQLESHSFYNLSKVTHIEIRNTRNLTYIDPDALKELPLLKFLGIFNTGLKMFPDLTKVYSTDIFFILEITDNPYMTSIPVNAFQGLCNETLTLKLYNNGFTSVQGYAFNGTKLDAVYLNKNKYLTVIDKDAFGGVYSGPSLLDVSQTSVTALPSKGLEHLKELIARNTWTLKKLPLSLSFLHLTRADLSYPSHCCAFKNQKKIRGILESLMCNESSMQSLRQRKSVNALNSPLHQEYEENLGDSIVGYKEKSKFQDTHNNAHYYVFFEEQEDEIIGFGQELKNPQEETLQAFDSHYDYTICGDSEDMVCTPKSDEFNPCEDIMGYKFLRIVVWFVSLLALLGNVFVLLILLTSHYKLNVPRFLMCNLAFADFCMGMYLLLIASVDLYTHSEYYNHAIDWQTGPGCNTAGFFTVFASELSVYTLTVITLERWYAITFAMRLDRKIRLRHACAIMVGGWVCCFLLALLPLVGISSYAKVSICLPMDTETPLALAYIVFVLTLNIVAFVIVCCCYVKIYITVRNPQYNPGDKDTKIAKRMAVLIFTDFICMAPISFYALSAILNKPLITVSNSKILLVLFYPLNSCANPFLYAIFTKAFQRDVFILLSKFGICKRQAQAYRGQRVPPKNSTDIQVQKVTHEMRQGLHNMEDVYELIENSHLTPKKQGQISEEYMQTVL

As to `Cc1[nH]c2ccc(O)cc2c1CCN`, the Potency result in assay [1], in assay [3], in assay [4] and in [5] was “inactive” throughout. Besides, the outcome in assay [2], in [6] and in assay [7] was inactive.

As to `C[N+](C)(C)CCOC(=O)CBr`, the Potency result in assay [8], in [1], in [3] and in [9] was “inactive” each time. Besides, the outcome in assay [6] and in assay [7] was inactive.

On to `CN1C2CCC1CC(OC(c1ccccc1)c1ccc(Cl)cc1)C2` (centres undefined), for which the Potency in assay [8] was 0.147 µM (active); in [1] it was 6.57 µM (active). Also, the compound was classed as inactive in assay [10].

Consider `COc1ccc(CNC(=O)/C=C/c2ccc3[nH]cc(CCN(C)C)c3c2)cc1`, for which the Potency in [8] is 11.7 µM (active). Also, the result in assay [2], in [6], in assay [7] and in assay [10] was inactive. Also, the Potency result in assay [3], in assay [4], in assay [5] and in assay [9] was “inactive” each time.

For `CC(C)CC(NP(=O)(O)O[C@@H]1O[C@@H](C)[C@H](O)[C@@H](O)[C@H]1O)C(=O)NC(Cc1c[nH]c2ccccc12)C(=O)O` (some centres undefined), the Potency result in [8], in assay [1], in [4] and in [5] was “inactive” each time. Also, the outcome in assay [7] and in [10] was inactive.

Turning to `CC(=O)c1c(O)c(C)c(O)c(Cc2c(O)c3c(c(C(=O)/C=C/c4ccccc4)c2O)OC(C)(C)C=C3)c1O`, the Potency in [1] was 14.7 µM (active); in assay [3], 2.12 µM (active); in assay [9], 12.6 µM (active). Moreover, the compound was called inactive in [2], in assay [6], in assay [7] and in assay [10]. In [4], the Potency result is “inactive”.

On to `NC(N)=Nc1ccc2[nH]c3c(c2c1)C[C@@]1(O)[C@H]2Cc4ccc(O)c5c4[C@@]1(CCN2CC1CC1)[C@H]3O5`, for which the Potency result in assay [1] was “inactive”. The call in [2], in assay [6] and in assay [7] was inactive. Also, the Potency in [3] was 26.7 µM (active); in assay [9], 28.2 µM (active).

As for `C[N+]1(C)CCC(OC(=O)C(c2ccccc2)c2ccccc2)CC1`, the Potency in [8] was 2.08 µM (active); in assay [1] it was 9.28 µM (active). Also, the result in assay [7] and in [10] was inactive.

For the compound `CCN(CC)c1ncnc2c1ncn2[C@@H]1O[C@H](COP(=O)(O)OP(=O)(O)C(Br)(Br)P(=O)(O)O)[C@@H](O)[C@H]1O`, the Potency entry in assay [8], in assay [1] and in assay [5] was “inactive” each time. Further, in assay [7], the result was inactive.

On to `c1ccc2cc(CC3=NCCN3)ccc2c1`, for which the Potency result in assay [1], in [4], in [5] and in assay [9] was “inactive” each time. Further, the compound was classed as inactive in [2], in [6] and in assay [7].

Take `COc1ccc2c(c1)C13CCCCC1C(C2)N(C)CC3` (centres undefined): the Potency result in assay [1], in assay [4] and in [9] was “inactive” in each case. Besides, the result in assay [2], in assay [6], in [7] and in assay [10] was inactive.

Consider `C[C@@H]1O[C@H](C[N+](C)(C)C)CS1`, for which the Potency entry in assay [1], in [5] and in assay [9] was “inactive” throughout. The compound was called inactive in assay [2], in assay [6] and in assay [7].

As to `CN1CCC(c2c[nH]c3ccc(O)cc23)CC1`, the Potency result in [1], in [4] and in assay [9] was “inactive” throughout. Besides, the call in assay [2], in assay [6], in [7] and in assay [10] was inactive.

Turning to `CC(C)(C)c1cc(C=C(C#N)C#N)cc(C(C)(C)C)c1O`, the Potency in assay [8] is 1.85 µM (active); in [1] it was 1.47 µM (active); in assay [3] it was 16.8 µM (active); in assay [9] it was 7.94 µM (active). Moreover, the Potency entry in [4] was “inactive”. In addition, the outcome in assay [6], in assay [7] and in assay [10] was inactive.

On to `Oc1ccc2c3c1O[C@H]1c4oc5ccccc5c4C[C@@]4(O)C(C2)N(CC2CC2)CCC314` (some centres undefined), for which, in [8], the Potency was 7.38 µM (active). Moreover, the compound was called inactive in [2], in assay [6], in assay [7] and in assay [10]. The Potency result in assay [3], in assay [4], in assay [5] and in assay [9] was “inactive” in each case.

Consider `CCCn1c(=O)c2[nH]c(C3CCCC3)nc2n(CCCOC(=O)c2ccc(S(=O)(=O)F)cc2)c1=O`, for which the Potency entry in assay [1], in [3], in [4], in assay [5] and in assay [9] was “inactive” each time. For the same compound, the compound was called inactive in assay [2], in assay [6], in assay [7] and in assay [10].

`CNC(=O)OCC[N+](C)(C)C`: the Potency result in assay [1] and in [5] was “inactive” throughout. Further, the outcome in assay [7] was inactive.

`CN1CC[C@@]2(C)c3cc(O)ccc3N(C)C12` (some centres undefined): the values for the Potency in assay [1] and in assay [9] were 14.7 µM (active) and 0.0095 µM (active), respectively. In addition, the outcome in assay [2], in [6], in assay [7] and in [10] was inactive. The Potency result in assay [4] and in [5] was “inactive” each time.

In the case of `CC(C)NP(=O)(NC(C)C)OP(=O)(NC(C)C)NC(C)C`, the Potency result in assay [1], in assay [3], in assay [4] and in [9] was “inactive” each time. Besides, the outcome in [2], in [6], in [7] and in assay [10] was inactive.

Regarding `CC1OC1P(=O)(O)O` (centres undefined), the Potency result in assay [8], in [1] and in assay [5] was “inactive” in each case. Further, the outcome in [7] and in [10] was inactive.

`CC(N)Cc1c[nH]c2ccc(OCc3cccs3)cc12` (centres undefined): the Potency entry in assay [1], in assay [3] and in assay [4] was “inactive” throughout. For the same compound, the compound was classed as inactive in [2], in assay [6] and in assay [10].

On to `NC(C(=O)O)c1cc(=O)[nH]o1` (centres undefined), for which the Potency entry in assay [1], in assay [3], in assay [4], in assay [5] and in assay [9] was “inactive” in each case. The result in assay [2], in assay [6], in [7] and in [10] was inactive.

For the compound `COc1ccc2c(c1)[C@@]13CCCC[C@H]1[C@@H](C2)NCC3`, the Potency result in assay [8], in [4], in [5] and in assay [9] was “inactive” each time. The result in [2], in assay [6] and in [10] was inactive.

Take `CCCCCCCCCCCCCC(=O)O[C@@H]1[C@@H](C)[C@@]2(O)[C@@H](C=C(CO)C[C@@]3(O)C(=O)C(C)=C[C@@H]23)C2C(C)(C)[C@@]21OC(C)=O` (some centres undefined): in assay [8], the Potency was 11.7 µM (active). Further, the compound was classed as inactive in assay [2], in assay [6], in [7] and in assay [10]. Moreover, the Potency result in assay [4], in assay [5] and in [9] was “inactive” each time.

Consider `CCCN1CCCC2Cc3[nH]ncc3CC21` (centres undefined), for which the Potency result in assay [8], in assay [1] and in assay [5] was “inactive” in each case. For the same compound, in assay [7], the result was inactive.

As for `O=P(O)(O)C(Cl)(Cl)P(=O)(O)O`, the Potency entry in assay [8], in [1] and in assay [5] was “inactive” each time. Also, in assay [7], the result was inactive.

Take `C[C@]12Cc3cn4c(nc3C=C1CCC1C2CC[C@@]2(C)[C@H]1CC[C@@]2(O)C#N)nc1ccccc14` (some centres undefined): in [1], the Potency was 3.7 µM (active). Moreover, the call in assay [2], in assay [6], in assay [7] and in [10] was inactive. In addition, the Potency entry in assay [3], in assay [4], in assay [5] and in assay [9] was “inactive” throughout.

For the compound `CN(N=O)c1cc(O)ccc1O`, the Potency result in [1] was “inactive”. Also, the call in assay [2], in [6] and in assay [7] was inactive. The Potency in assay [3] is 0.752 µM (active); in [5], 8.91 µM (active); in assay [9], 50.1 µM (active).

`N#C/C(=C/c1ccc(O)c(O)c1)C(N)=S`: the Potency was 2.99 µM (active) in assay [4], 13.4 µM (active) in assay [5] and 12.6 µM (active) in assay [9]. Also, in assay [6], the outcome was inactive.

Consider `N#CCCN`, for which the outcome in [2] and in assay [6] was inactive. Moreover, the Potency entry in assay [4], in assay [5] and in assay [9] was “inactive” throughout.

In the case of `N=C(N)c1ccc(CS(=O)(=O)F)cc1`, the call in assay [2] and in assay [6] was inactive. For the same compound, the Potency entry in assay [3], in assay [4] and in assay [9] was “inactive” in each case.

For `C[N+]1(C)CCc2cc3c(cc2[C@H]1[C@@H]1OC(=O)c2c1ccc1c2OCO1)OCO3`, the compound was called inactive in [2] and in assay [6]. Further, the Potency result in [3], in [4], in assay [5] and in assay [9] was “inactive” each time.

The values above are taken from PubChem BioAssay (NCATS).
